What all share (assay): NCI-60 one-dose screen, 48 h (100 = growth as untreated, 0 = no growth, -100 = all killed)
Holding throughout (details): 10 µM unless noted

For assay [1], the system named is SK-MEL-2 melanoma.
For assay [2], the system named is EKVX NSCLC.
Assay [3] relates to SN12C renal.
For assay [4], the system named is UO-31 renal.
Assay [5] has as its system TK-10 renal.
In assay [6] the test system is ACHN renal.
The test system of assay [7] is A498 renal.
Assay [8] relates to CCRF-CEM leukemia.
For assay [9], the system named is MOLT-4 leukemia.
For assay [10], the system named is SR leukemia.
The subject of assay [11] is RPMI-8226 leukemia.
The subject of assay [12] is OVCAR-8 ovarian.
For assay [13], the system named is OVCAR-5 ovarian.
Assay [14] has as its system OVCAR-4 ovarian.
Assay [15] relates to SK-OV-3 ovarian.
For assay [16], the system named is IGROV1 ovarian.
Assay [17] deals with HS 578T breast.
The test system of assay [18] is NCI/ADR-RES ovarian.
Assay [19] deals with OVCAR-3 ovarian.

The panel holds about 83,000 compounds, 20% with a hit somewhere; the sample as a whole holds those more often.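 Each cell line was grown in a 96-well plate and treated with one concentration of compound for 48 hours. Values below 10 were considered active.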 Values without a mark were called inactive. Activity calls are given as the source filed them.

With `O=C(COc1ccc(Cl)cc1Cl)N1N=C(c2ccc(Cl)cc2Cl)CC1(O)c1cc(F)c(Cl)cc1Cl` (centres undefined), the growth is 95.3% in assay [1]; 87.7% in [2]; 155% in assay [3]; 76.3% in [4]; 139% in assay [5]; 234% in assay [6]. Further, the growth in assay [7] is 142%; in assay [8], 125%; in assay [9] it was -47.9% (active); in [10], 23.2%; in [11] it was 144%; in assay [12] it was 93.2%. Besides, the growth in assay [13] is 105%; in assay [14], 116%; in assay [15], 110%; in [16], 69.7%; in [17], 122%; in assay [18] it was 106%.
For the compound `O=C(N/N=C/c1ccccc1O)c1ccccc1O`, the growth is 61.1% in assay [1]; 37.5% in assay [2]; 41% in assay [3]; 3.31% (active) in assay [4]; 42.4% in [5]; 16.7% in assay [6]. In addition, the growth in assay [7] was 99.6%; in [8], 12.7%; in assay [9], 19.3%; in assay [10], 17.1%; in [11] it was 37.4%; in assay [12], 25.1%. Besides, the growth in assay [13] was 55.3%; in assay [14], 24.3%; in assay [15], 47.7%; in assay [16], 24.3%; in [19], 39.8%; in assay [18] it was 21%.
For the compound `N#Cc1c(N)nc2c(c1N)C(c1ccc(Cl)cc1)C1=C(CCCC1=O)N2c1sc2c(c1C#N)CCCC2` (centres undefined), the growth in [1] is 95.8%; in assay [2], 93.7%; in assay [3], 95.4%; in assay [4], 95.9%; in assay [5] it was 89.2%; in [6] it was 96.8%. Also, the growth in assay [7] was 100%; in [8] it was -34% (active); in assay [9] it was 90%; in assay [10], 41.8%; in [11], 75.5%; in assay [12], 84.4%. Moreover, the growth in assay [13] was 74.8%; in [14] it was 89.9%; in assay [15], 89.1%; in assay [16] it was 89.6%; in assay [17], 86.7%; in assay [18] it was 81.1%.
In the case of `CCC1S/C(=N\N=C(/C)c2cc3ccccc3o2)N(c2ccccc2)C1=O` (centres undefined), the growth in assay [1] is 99.6%; in assay [2], 135%; in assay [3] it was 120%; in assay [4] it was 75.9%; in [5] it was 108%; in assay [6] it was 100%. In addition, the growth in assay [7] was 136%; in [8], -72.8% (active); in assay [9], -80.8% (active); in [10] it was 15%; in assay [11], 65.4%; in [12] it was 105%. Further, the growth in [13] was 106%; in [14] it was 95.1%; in assay [15] it was 116%; in [16], -12.9% (active); in assay [17], 98.7%; in assay [18] it was 89%.
Take `O=C(N/N=C1\SCC(=O)N1c1ccccc1)c1cc(-c2cc3ccccc3o2)nn1-c1ccccc1`: the growth in assay [1] is 103%; in assay [2], 96.7%; in assay [3], 122%; in assay [4] it was 118%; in assay [5], 112%; in assay [6], 91%. Besides, the growth is 103% in assay [7]; -84.9% (active) in assay [8]; 87% in assay [9]; 107% in assay [10]; 66.4% in assay [11]; 107% in [12]. Further, the growth was 112% in [13]; 110% in assay [14]; 116% in [15]; 98.9% in [16]; 109% in assay [17]; 108% in [18].
`Nc1ccc(S(=O)(=O)Nc2cc(I)cc(I)c2)cc1`: the growth in assay [1] is 97.7%; in [2] it was 124%; in assay [3], 115%; in assay [4] it was 99.7%; in assay [5] it was 107%; in assay [6] it was 120%. In addition, the growth is 77.7% in assay [7]; -9.38% (active) in assay [8]; -69.4% (active) in [9]; 15.8% in assay [10]; 97.5% in [11]; 107% in assay [12]. For the same compound, the growth in assay [13] is 86.5%; in assay [14], 99%; in assay [15] it was 117%; in assay [16] it was 104%; in assay [17], 117%; in assay [18], 97.5%.
`CCOc1ccc(NC(=O)Nc2cc(C(C)C)ccc2C)cc1`: the growth in [1] is 68.6%; in assay [2], 96.1%; in assay [3], 57.3%; in [4], 15.2%; in assay [5], 55%; in [6], 20.6%. For the same compound, the growth in assay [7] was 87.2%; in assay [8], 44.4%; in assay [9], 72.2%; in assay [10], 36.6%; in assay [11] it was 43.4%; in [12], 27.1%. Further, the growth was 57.7% in [13]; 44.6% in assay [14]; 93.4% in assay [15]; 50.9% in assay [19]; 4.79% (active) in [17]; 58.7% in assay [18].
As to `O=C(Nc1cccc([N+](=O)[O-])c1)c1ccc2ccccc2c1O`, the growth is 44.1% in [1]; 51.9% in assay [2]; 50.5% in [3]; 49.8% in assay [4]; 91.5% in assay [5]; 77.6% in [6]. Besides, the growth in [7] was 41.9%; in assay [8], 39.2%; in assay [9], 66.7%; in assay [10], 92.2%; in [11], -7.69% (active); in [12] it was 80%. For the same compound, the growth in [13] is 64.2%; in assay [14], 44.5%; in [15], 74.6%; in assay [19], 36.9%; in [17], 69.7%; in assay [18] it was 53.1%.
